Measurements taken from article PMC13494018.

B1: design_376_bf9d4634-8475-4fdb-a175-1db49a23bdcd_370_dldesign_0_cycle1_af2pred (protein)
chain: SLGKKLSEALRKAVRAARKAVEYMKAGDEENAEKYYKEAKEYAKELPEDVRNFVLNTMEKKIEEAKKEYA
B2: design_376_bf9d4634-8475-4fdb-a175-1db49a23bdcd_538_dldesign_0_cycle1_af2pred (protein)
chain: EAAELAALKAAGKAMAAVVKAADPALGAKVAATVEAGAKGTPAEFKKALQDAIGAVLLENPEAGRAAAKAAKDTYKAAKAA
B3: design_376_bf9d4634-8475-4fdb-a175-1db49a23bdcd_302_dldesign_0_cycle1_af2pred (protein)
chain: GEAEKEKLKKEIYKLYREERKKVAEAIKKGKEEGKEALEKAEKALEEKAKEAAKYPEAAQLALQYKEALKEYYEMASK
B4: design_623_6e2e8b1f-5d9a-4413-9869-27a184816b12_1750_dldesign_0_cycle1_af2pred (protein)
chain: DLLEQARIAANSTVALKKTTKEILAKSTPESAEKVAEVAVELAKQAKELGKKAGTKEAKELAKKAEKAAKEAVEAVKKAKA
B5: design_623_6e2e8b1f-5d9a-4413-9869-27a184816b12_1942_dldesign_0_cycle1_af2pred (protein)
chain: AAAAATVAANAALAMAKKALEIAERAKKAGEEAPELAQSALQALDVAEALIAYATAISAAADAATKAKLAEAKKVVKEAREIAEKVIK
B6: design_623_6e2e8b1f-5d9a-4413-9869-27a184816b12_1669_dldesign_0_cycle1_af2pred (protein)
chain: SSALQTVKGYLALGKVAATAIRSGKVELGKELAEAAIKGALEAGKEHPEVAEEAEKAAEEIRKITEEALEEVEEA
B7: design_376_bf9d4634-8475-4fdb-a175-1db49a23bdcd_377_dldesign_0_cycle1_af2pred (protein)
chain: GEEVEKLYKELIKAGKEADKALELAVKIGKVDSETLQILGEASIYADNPELAKGLAERDPEKAKERIKETKKAVEEVKKLYKEYK
B8: design_376_bf9d4634-8475-4fdb-a175-1db49a23bdcd_487_dldesign_0_cycle1_af2pred (protein)
chain: DIKEELKKLAEEVKKLAKEVAELSKKDKEEAKVKAEEAEKLAEKALELAVKAIKEDEEAREVAHEAITEAFYALSVADAAK
B9: design_623_6e2e8b1f-5d9a-4413-9869-27a184816b12_1541_dldesign_0_cycle1_af2pred (protein)
chain: DFFEKALKAAKAALKKAEEALEKGKEDLAAAKAAVHQAQAAYVLASGLAVAAEAAGADPKVAKEAKELAEKAKELMEQGKKLAAKLA
B10: design_376_bf9d4634-8475-4fdb-a175-1db49a23bdcd_69_dldesign_0_cycle1_af2pred (protein)
chain: ANKEEVDAAADAISEAFRLAREYVLKEGLDPKEVANKLIQGLDDIEYGLALGEELEKDPASAEAGKALKKAAELLAKI
B11: design_623_6e2e8b1f-5d9a-4413-9869-27a184816b12_2159_dldesign_0_cycle1_af2pred (protein)
chain: AAAAAAKVAEAAAKAMLRTAKAILKESKASGGAKAPDALAAAEVALALADDLERQGGDPKTAEKLKKEAKAVAAEAKKVAA
B12: design_376_bf9d4634-8475-4fdb-a175-1db49a23bdcd_746_dldesign_0_cycle1_af2pred (protein)
chain: MEKAEEMGERLIEAVKESPEKAREVAEEMVRRAKEGDVEEAAAIAQAVAEAYAVAVKENKEAAEIVREALREVQEIGRKKR
B13: design_623_6e2e8b1f-5d9a-4413-9869-27a184816b12_1575_dldesign_0_cycle1_af2pred (protein)
chain: NAGQAVADALRAATEAERAAAAVDPALAAQARALLAKAMQAAVAGDDAEAIAYAAEVRALRDEVLARAAA
B14: design_376_bf9d4634-8475-4fdb-a175-1db49a23bdcd_425_dldesign_0_cycle1_af2pred (protein)
chain: DEEDEKNLEKVKRIYERAKELAKEGLEAIKKGTSKTKALYGAAKLERAAEAAKAASGGKHKEEMKKIAEESKKLAKELEEASKTY
B15: design_376_bf9d4634-8475-4fdb-a175-1db49a23bdcd_661_dldesign_0_cycle1_af2pred (protein)
chain: SENIKKLSDARNEAIKYLREAVKLAGEEIKEEAAKAIELIGDLEKIPEALEEIEKAIKLAEKVENAEEVKKLLKKAKESAEEALKLS
B16: design_623_6e2e8b1f-5d9a-4413-9869-27a184816b12_1798_dldesign_0_cycle1_af2pred (protein)
chain: AAAEEKTKAYEIALETAKLLTAAAALADELAATNPEAAALAAQARQLNVDLNKTAIAGELTLELAEEYLKKAKEIAARVKALAKAA
B17: design_623_6e2e8b1f-5d9a-4413-9869-27a184816b12_2213_dldesign_0_cycle1_af2pred (protein)
chain: AVEELLAKAKEYAAKLKELADDLEAAKALATEKREDIGQVIMAAAIVAATESPEVAARAREVQRHAWSLQR
B18: design_376_bf9d4634-8475-4fdb-a175-1db49a23bdcd_541_dldesign_0_cycle1_af2pred (protein)
chain: EEEAKKLVEKAKEKLKKAKETAKNGTAEEAAKTAKEVFKEAREYGKKLKKKGYDEEYVKKIAEYAHEAAEIYAEESNKV
B19: design_376_bf9d4634-8475-4fdb-a175-1db49a23bdcd_737_dldesign_0_cycle1_af2pred (protein)
chain: MAREKQIKLYGESLLEIAIESAVAAIKKYEDAYKIIKELSEKRAKKAEEAGDKEMGEKIKKIGKEIAELAEKDKEKALEYAKKL
B20: design_623_6e2e8b1f-5d9a-4413-9869-27a184816b12_1571_dldesign_0_cycle1_af2pred (protein)
chain: GEEAKKLAEEGDKLAEQGKAATPQEGLALLLEAAKKYSEAARLYREAGNEEEAAKAEAKLQEVNAQLNAAAKAAIAA
B21: design_623_6e2e8b1f-5d9a-4413-9869-27a184816b12_1410_dldesign_0_cycle1_af2pred (protein)
chain: SEELRERARELREEAERAEREAREAAERGDAERVREQLRRLSRLAAEAARLANQATAAGDEETAAEANEALARAVEAMERAQEWAE
B22: design_623_6e2e8b1f-5d9a-4413-9869-27a184816b12_2207_dldesign_0_cycle1_af2pred (protein)
chain: NPKVEELREEVRRLIAELARAGVAGTPEIAATVGAAIEQALKLLGESRETGEESLKEAIKIVKEALKAAA
B23: design_376_bf9d4634-8475-4fdb-a175-1db49a23bdcd_131_dldesign_0_cycle1_af2pred (protein)
chain: DLEEELKKLIEKALKGNLEEALKALDEAVKLVEEKLSKTTADTAKEIAKAGKENAKKAETEEEARKNIAKALKTIKRIALLDAE
B24: design_376_bf9d4634-8475-4fdb-a175-1db49a23bdcd_110_dldesign_0_cycle1_af2pred (protein)
chain: VEELVEKVKKETAKKVWESTDLSAEEKEKVADELEALAKELAKISPEAAKAAKKAAAVVKRFAEDEKKAE
B25: design_623_6e2e8b1f-5d9a-4413-9869-27a184816b12_1445_dldesign_0_cycle1_af2pred (protein)
chain: EEAVLERIRALGEEGAALFQAAIKAAVAGDVAAAEALLKAGREKFEEAIALGEATSPRARELAEEVRRRMEAGEKIAQLAIEGAKA
B26: design_376_bf9d4634-8475-4fdb-a175-1db49a23bdcd_232_dldesign_0_cycle1_af2pred (protein)
chain: EKEKLEKIVEEIKKYVEEAKELAKGDISSQSKAVSLLHKAFSLAGKAIGKEAKELEDKMLNAETMEEAVKIGEELYEKFSKIAKA
B27: design_623_6e2e8b1f-5d9a-4413-9869-27a184816b12_2057_dldesign_0_cycle1_af2pred (protein)
chain: MEVIEKLKEYGQQAIDILTGLAKAQPAVKDVAEPAAQEVREATKKAVERGEKEGEEAAKKEYEKVHALANAALARVSKLAAA
B28: design_623_6e2e8b1f-5d9a-4413-9869-27a184816b12_1572_dldesign_0_cycle1_af2pred (protein)
chain: KAEEVVKIVREAAREAKKDPEKAKEYANRALGALLDLAKAGSQEAALVASQGAAKIAKKITSGASAEEIAKALEEAAKKVEEAAKKE
B29: design_376_bf9d4634-8475-4fdb-a175-1db49a23bdcd_502_dldesign_0_cycle1_af2pred (protein)
chain: GKKEKALKELEKLKKEAEELEEEGKKAGPKAYQEAGSMLIKIESALSAAKKGDEEEAEKAAKKAKEAYEKGKEKVTKLIKEEKAKKE
B30: design_623_6e2e8b1f-5d9a-4413-9869-27a184816b12_2491_dldesign_0_cycle1_af2pred (protein)
chain: TAKALAAAVEKAKELAAIVAEVQGDGAFGAAMVNTLANYAAAAGVPQALVDRARAAAKEALASADGAKVALAELKALAAEFKAA
B31: design_623_6e2e8b1f-5d9a-4413-9869-27a184816b12_1758_dldesign_0_cycle1_af2pred (protein)
chain: AEKVKELAKKAEELAKKAEKAAKESLAKAEKYAAKADELAREVNREAQKVATSGEAGEALLKALEAQAKARKALAEAKAKAEA
B32: design_623_6e2e8b1f-5d9a-4413-9869-27a184816b12_1921_dldesign_0_cycle1_af2pred (protein)
chain: SSVAAFLAAAAQAVKAAAEQGNLAAAAAFLRAAALASDPEAGKKLEALAKAAEAATAEEGKAIAKEGAKLLKELAEEVEAK
B33: design_623_6e2e8b1f-5d9a-4413-9869-27a184816b12_1663_dldesign_0_cycle1_af2pred (protein)
chain: GLEEFEKIVREAAEKVIENAGDPEKQREIVLEAAKKAEEAGYSATVGAGAINARVRAEGTPEAAAIAAEVYQELRDKERA
B34: design_376_bf9d4634-8475-4fdb-a175-1db49a23bdcd_214_dldesign_0_cycle1_af2pred (protein)
chain: MELLKEAEKYAKEAKEYAEKALKEPEKAEEYVKKAAEYVAKLYELAAEAYRLDKELGKKAKKLAKEARKEVKEKYKEAKK
B35: design_623_6e2e8b1f-5d9a-4413-9869-27a184816b12_1704_dldesign_0_cycle1_af2pred (protein)
chain: MEEALTEAFRAVAEMNRLAEEARKANPEAAEKAEEARREMSRLAIEAARSDAETAAELAKKIKEILEKTKKVVEELA
B36: design_376_bf9d4634-8475-4fdb-a175-1db49a23bdcd_604_dldesign_0_cycle1_af2pred (protein)
chain: SVAAITAHAEALARKAVADPANAAAYLSEARDYVLTNGDAEALRAAADVLRALGAKAPGGAAFAAAARILERAAEDIEKA
B37: design_623_6e2e8b1f-5d9a-4413-9869-27a184816b12_1434_dldesign_0_cycle1_af2pred (protein)
chain: DAAAKELRERATALAGRTLLALARDPAEGERTLEEAVKELEALGKESGLEELAKEEAARLRAQYEAFRAVAEA
B38: design_623_6e2e8b1f-5d9a-4413-9869-27a184816b12_2025_dldesign_0_cycle1_af2pred (protein)
chain: GEERLLAAINEGARAILEVTAPESDAQRNAVVHAFILGMVRGPEQGLADLAAAAAALSPEVAKAAVEEATKIIERYLA

Biological target: VTCN1, Q7Z7D3
Sequence (Q7Z7D3 whole entry): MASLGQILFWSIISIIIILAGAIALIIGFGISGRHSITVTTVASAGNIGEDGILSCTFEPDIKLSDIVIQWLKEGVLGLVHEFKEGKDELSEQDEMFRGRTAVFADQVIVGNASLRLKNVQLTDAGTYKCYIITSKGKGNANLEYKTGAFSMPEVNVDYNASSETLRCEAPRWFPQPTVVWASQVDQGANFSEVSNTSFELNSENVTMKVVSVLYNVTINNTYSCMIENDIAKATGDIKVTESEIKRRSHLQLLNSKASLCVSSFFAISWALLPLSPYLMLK

Binding in a display sort, inactive:
B1 not found, B2 not found, B3 not found, B7 not found, B8 not found, B10 not found, B12 not found, B14 not found, B15 not found, B18 not found, B19 not found, B23 not found, B24 not found, B26 not found, B29 not found, B34 not found, B36 not found

Biological target: CD276, Q5ZPR3
Sequence (Q5ZPR3 whole entry): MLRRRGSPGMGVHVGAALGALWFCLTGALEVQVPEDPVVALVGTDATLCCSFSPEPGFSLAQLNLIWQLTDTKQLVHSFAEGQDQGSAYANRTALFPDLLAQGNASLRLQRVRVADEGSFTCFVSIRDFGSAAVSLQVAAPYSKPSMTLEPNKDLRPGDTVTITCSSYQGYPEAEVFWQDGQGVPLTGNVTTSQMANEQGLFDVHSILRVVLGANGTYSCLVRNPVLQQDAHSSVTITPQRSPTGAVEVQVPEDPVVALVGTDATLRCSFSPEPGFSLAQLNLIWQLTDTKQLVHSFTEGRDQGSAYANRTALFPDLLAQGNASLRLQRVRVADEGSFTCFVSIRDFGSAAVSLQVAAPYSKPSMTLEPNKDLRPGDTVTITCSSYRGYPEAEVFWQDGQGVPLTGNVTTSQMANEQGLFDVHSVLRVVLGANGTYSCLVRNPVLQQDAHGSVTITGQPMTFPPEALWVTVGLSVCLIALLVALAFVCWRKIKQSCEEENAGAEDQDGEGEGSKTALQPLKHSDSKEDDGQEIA

Binding in a display sort, inactive:
B4 not found, B5 not found, B6 not found, B9 not found, B11 not found, B13 not found, B16 not found, B17 not found, B20 not found, B21 not found, B22 not found, B25 not found, B27 not found, B28 not found, B30 not found, B31 not found, B32 not found, B33 not found, B35 not found, B37 not found, B38 not found
